Compound activity: PubChem, National Center for Advancing Translational Sciences (NCATS)
Compounds with a hit are over-represented: about 0.35% of the library has one in this group of screens.
MBNL1-CUG inh: inhibitors of human MBNL1 binding to CUG repeat RNA; Q9NR56; TR-FRET MBNL1-His/biotin-(CUG)12 binding, 665/545 ratio; Potency, µM (titrated, usually from 57.5 µM), for the others: at the highest dose activity change, negative = inhibition, hits mostly inhibitors; 0.036% of 280,000 active; AID 2675; active = well fitted inhibition curve with a large enough effect in the signal ratio, with a control signal flat, not every such curve was filed as active; inconclusive = small, poorly fitted or top-dose-only effect, or effect the other way, or a change in a side signal; inactive = no such curve, though single readings can be large or run the other way; the % refers to the signal ratio; note: potency is the fitted concentration of half-maximal effect; % is set by controls: 0 for no effect and ±100 for the full control effect
Target sequence (Q9NR56 whole entry, looked up): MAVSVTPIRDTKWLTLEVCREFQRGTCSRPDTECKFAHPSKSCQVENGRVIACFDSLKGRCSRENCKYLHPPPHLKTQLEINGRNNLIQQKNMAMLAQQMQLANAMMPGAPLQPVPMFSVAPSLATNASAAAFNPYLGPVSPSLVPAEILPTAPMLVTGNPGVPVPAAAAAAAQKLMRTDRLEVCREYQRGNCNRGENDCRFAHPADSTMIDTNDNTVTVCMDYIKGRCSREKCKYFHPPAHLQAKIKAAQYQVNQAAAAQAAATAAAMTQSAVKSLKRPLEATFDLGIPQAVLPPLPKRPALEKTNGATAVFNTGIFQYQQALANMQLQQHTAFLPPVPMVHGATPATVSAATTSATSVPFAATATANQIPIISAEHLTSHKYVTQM
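His-tagged MBNL1 binding to biotinylated (CUG)12 RNA was measured by TR-FRET using terbium anti-His antibody (0.055 ng/ul final) and streptavidin-XL665 (5 nM final). Compounds were titrated 92 nM to 58 uM; 60 min at room temperature.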
TRPV1 PAM: potentiators of human vanilloid receptor 1 (TRPV1); TRPV1-expressing cells, Fluo-8 calcium influx, capsaicin EC20 potentiation; potentiation, % at 8.33 µM; 0.02% of 320,000 active; in the data active = potentiation above about 80%; inconclusive = between about 30% and that limit; note: 0% is about no effect
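Fluo-8 calcium influx in TRPV1-expressing cells, kinetic read (ex 480/em 520 nm). Compound added and read 3 min for agonist activity, followed by capsaicin at EC20 final and 2 min further read for enhancement.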
TCR activator: activates T cell receptor signaling | primary human leukocytes, anti-CD3, IL-2 HTRF, 48 h | Potency, µM (top dose mostly 9.22 µM), for inactives: at the top dose activation of IL-2 secretion, usual class: activators | 330,000 tested, under 10 active | AID 504894; note: % of control where 0% means no effect
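48 hr co-incubation of compounds, a-CD3 beads and primary human leukocytes; IL-2 quantified homogeneously by HTRF with anti-IL-2 K and d2 conjugates.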
TRPV1 ag: human TRPV1 agonism | Q8NER1 | TRPV1-expressing cells, Fluo-8 calcium influx, agonist mode | activation, % at 8.33 µM | 0.19% of 320,000 active | AID 540275; in the data active = activation above about 80%; inconclusive = between about 30% and that limit; note: 0% is about no effect
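Cells expressing TRPV1 were dye-loaded with Fluo-8 and read kinetically: 10 s baseline, 3 min after compound (agonist portion), then 2 min after EC20 capsaicin (allosteric enhancer portion). Calcium-bound dye fluorescence at 480/520 nm.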
CBFb-RUNX1 inh: blocks binding between human CBF-beta and RUNX1; Potency, µM (doses to about 59.8 µM), without a hit: top-dose activity, negative = inhibition, most hits filed as inhibitors; Q01196+Q13951; 230,000 tested, under 10 active; AID 1477; AlphaScreen CBFb-His/RUNX1-biotin binding, biochemical; note: % of control where 0% means no effect
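Compounds were screened at multiple concentrations against a preformed CBF-beta(His)/RUNX1(biotin) complex (30 nM of each) for 15 min at room temperature, followed by 90 min with nickel and streptavidin beads and AlphaScreen reading.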
Luc counter: counter-screen: inhibitors of Kinase-Glo firefly luciferase. Q27757. Kinase-Glo luciferase, ATP luminescence, 8 min. Potency, µM (series often up to 38.3 µM), for the others: at the top dose activity change, negative = inhibition, most hits filed as inhibitors. 0.28% of 200,000 active; note: potency is the fitted concentration of half-maximal effect; % is set by controls: 0 for no effect and ±100 for the full control effect; nearly all actives have a fitted effect of over 60% in size
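Compounds were added to a substrate mix at pH 7.2 (50 mM imidazole, 10 uM ATP, within the enzyme's linear range), followed by Kinase-Glo detection reagent; luminescence was measured after 8 minutes at ambient temperature.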
MBNL1 TRFRET: blocks human MBNL1 binding to CUG repeat RNA, TR-FRET validation; 50% of 140 active; AID 493199; Potency, µM (doses to about 57.6 µM), for the others: top-dose activity change, negative = inhibition, hits mostly inhibitors; shares compounds with MBNL1-CUG inh; TR-FRET MBNL1-His / biotin-(CUG)12 binding, 60 min
MBNL1 AlphaScrn: blocks MBNL1 binding to (CUG)12 RNA in AlphaScreen | 30% of 140 active | Potency, µM (series often up to 57.7 µM), for the others: top-dose activity, negative = inhibition, actives largely listed as inhibitors | AlphaScreen MBNL1-His / biotin-(CUG)12 binding | AID 493205 | shares compounds with MBNL1-CUG inh
MBNL1 HTRF CS: counter-screen for MBNL1-poly(CUG) RNA binding inhibitors; Potency, µM (series often up to 57.6 µM), without a hit: at the top dose activity, negative = inhibition, hits mostly inhibitors; 20% of 120 active; shares compounds with MBNL1-CUG inh; His-Menin/biotin-MLL peptide TR-FRET counterscreen
Active calls of the source: *; ? = inconclusive; / = no result given; [ ] = remark or other dose. Unless noted, calls come from the whole dose curve; as a rule, active = well fitted curve in the direction sought with a large enough effect; inconclusive = small, poorly fitted or top-dose-only effect, or another doubt; inactive = no such curve, though single readings can be large; an effect the other way counts as inactive or inconclusive.

SMILES	MBNL1-CUG inh	TRPV1 PAM	TCR activator	TRPV1 ag	CBFb-RUNX1 inh	Luc counter	others
Cc1nc2nc(-c3ccc(F)cc3)cn2nc1C	?	11	-12%	2	/	/
Cc1nn(-c2ccccc2)c(C)c1/C=N/Nc1nc2ccccc2[nH]1	?	11	1%[46.1 µM]	-1	0%	10µM*
CCN1CCN(CCCN(Cc2ccco2)C(=S)Nc2ccccc2Cl)CC1	-3%	128*	3%	-2	7%	-2%
COc1cccc(-c2nnc3n2N=C(c2c(OC)cccc2OC)CS3)c1	/	/	/	/	2%	/
c1ccc2nc(-c3nc4ccccc4o3)ccc2c1	?	6	-13%	-5	-4%	1µM*
N[C@@H](COC(c1cccc(F)c1)c1ccccc1OCc1ccccc1)C(=O)O (stereo not given in full)	/	/	/	/	18%	/
CCOc1ccc(NC(=O)Nc2ccccc2SC)cc1	1%	-6	-5%	?	10%	11µM*
CCCOc1ccc2cc(-c3ccccn3)c(=O)oc2c1	?	-11	3%[46.1 µM]	?	?	13µM*
CN(C)c1ccc(-c2nc3ccccc3n2C)cc1	8%	-19	3%	9	-4%	10µM*
Cc1ccccc1C(=O)Nc1ccc2c(c1)OCCO2	-4%	7	-8%	-1	/	/
CCOC(=O)N1CCN(/[N+]([O-])=N/Oc2ccc([N+](=O)[O-])cc2[N+](=O)[O-])CC1C (stereo not given)	/	/	/	/	-2%	/
N#CC(C#N)=C1C=C2C=C(N3CCOCC3)CCC2CC1 (stereo not given)	?	-12	3%	140*	-3%	-2%
O=c1oc2ccc3ccccc3c2cc1-c1nnc(-c2ccccc2)o1	16%	-6	-6%	12	-3%	-2%
Cc1ccc(C(=O)Cc2ccccc2)cc1	/	/	1%	/	/	/
CCN(CC)CCCNC(=O)c1ccc(-n2c(=O)c(=O)[nH]c3ccccc32)cc1	/	/	/	/	/	-1%
CN(C(=O)COC(=O)c1ccc(-c2ccc(O)cc2)cc1)C1CCS(=O)(=O)C1 (stereo not given)	40µM*	-1	-1%	1	13%	/	MBNL1 TRFRET=?;MBNL1 AlphaScrn=21µM*;MBNL1 HTRF CS=-13%
Cc1ccc(C(=O)Nc2ccc3c(c2)CCC3)o1	-6%	-11	1%	?	4%	13µM*
Cc1ccccc1/C=C1\CCCc2ccccc2C1=O	-14%	6	-1%[46.1 µM]	?	0%	?
CNc1ccc2c3c(cccc13)C(=O)N(C)C2=O	?	-3	3%	103*	/	/
Cc1cc(C(=O)Nc2ccc(Br)cn2)sc1C	/	-5	6%	83*	/	/
Cc1occc1C(=O)Nc1ccc2c(c1)CCC2	3%	-17	3%	?	7%	13µM*
O[C@@H](c1cc(-c2ccccc2)nc2c1ccc1ccccc12)C1CCCCN1 (stereo not given in full)	/	/	/	/	/	-1%[7.66 µM]
O=C(Nc1ccc(C(=O)N2CCCCC2)cc1)c1ccccc1	/	/	2%	/	/	/
Cc1ccc(NC2CCCN(C(=O)CCC(=O)c3ccccc3)C2)cc1C (stereo not given)	5%	4	-3%	92*	/	/
Cc1ccc(S(=O)(=O)NC23CC4CC(CC(C4)C2)C3)cc1	/	10	66%	19	/	/
SMILES	MBNL1-CUG inh	TRPV1 PAM	TCR activator	TRPV1 ag	CBFb-RUNX1 inh	Luc counter	others
Oc1ccc(/C=N/Nc2nccnc2Cl)c(O)c1	?	-7	-3%	21	2%	3.5µM*	MBNL1 TRFRET=?;MBNL1 AlphaScrn=6.5µM*;MBNL1 HTRF CS=17%
CCOC(=O)CCN1C(=O)[C@@H]2[C@H]3C(=CC[C@H]2C1=O)C(=O)[C@H]1O[C@H]1[C@H]3O	/	/	/	/	-4%[13.1 µM]	/
COC(=O)C1=C(C)N(Cc2ccccc2)[C@]23O[C@](C(=O)OC)(C(=O)N2C1c1ccccc1)C(c1ccccc1)C3C(=O)c1ccccc1 (stereo not given in full)	/	/	/	/	14%[13.1 µM]	/
O=C(Nc1ccccc1)Nc1ccc2ocnc2c1	-4%	-18	-24%	?	-12%	11µM*
O=C(c1ccc2c(c1)OCO2)N1CCCC1	1%	9	/	-3	6%	-2%
CN(C)C(CNc1ncnc2sc3c(c12)CCCCC3)c1ccco1 (stereo not given)	-1%	-19	-8%	22	-1%	-1%
CN(C)c1ccc(C(=C2C=CC(=[N+](C)C)C=C2)c2ccccc2)cc1	/	/	/	/	?	-1%[7.66 µM]
CCC(Nc1ncnc2ccc(-c3c(C)noc3C)cc12)c1ccccc1 (stereo not given)	/	/	/	/	1%	/
COc1ccc(CC(=O)Nc2ccc(S(=O)(=O)N3CCCC3)cc2)cc1OC	/	/	-6%[46.1 µM]	/	/	/
c1ccc2c(c1)Cn1c-2nc2ccccc21	2%	-26	-12%	16	2%	11µM*
O=C(Nc1ccc(Cl)cc1)c1ccc(Br)cc1F	0%	-6	0%	83*	4%	-5%
CC1CCCCN1CCCNC(=O)c1ccc(Cc2nc3ccccc3[nH]2)cc1 (stereo not given)	/	/	/	/	/	-2%
Nc1ncnc2c1ncn2[C@@H]1O[C@H](COP(=O)(O)OP(=O)(O)OP(=O)(O)OP(=O)(O)OC[C@@H]2O[C@H](n3cnc4c(N)ncnc43)[C@@H](O)[C@@H]2O)[C@H](O)[C@H]1O	/	/	/	/	7%	4.5µM*
